From PubChem BioAssay (NCI)
Compounds without any hit were thinned out: in the full panel of roughly 83,000, 20% have a hit.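 Step 1: grow cells in 96-well plates. Step 2: add test compound at a single concentration. Step 3: incubate 48 h. Step 4: record percent growth.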 The source made the active and inactive calls. The calls were made as follows: active = growth percent below 10; inactive = the rest.

Tests used:
Assay in all cases: NCI-60 one-dose screen, 48 h (100 = growth as untreated, 0 = no growth, -100 = all killed)
Conditions in all cases: 10 µM unless noted
NCI-H23 lung = system: NCI-H23 lung
NCI-H226 lung = system: NCI-H226 lung
NCI-H322M lung = system: NCI-H322M lung
HOP-62 NSCLC = system: HOP-62 NSCLC
NCI-H460 lung = system: NCI-H460 lung
HOP-92 NSCLC = system: HOP-92 NSCLC
A549/ATCC NSCLC = system: A549/ATCC NSCLC
786-0 renal = system: 786-0 renal
COLO 205 colon = system: COLO 205 colon
DU-145 prostate = system: DU-145 prostate
K-562 leukemia = system: K-562 leukemia
MALME-3M melanoma = system: MALME-3M melanoma
MDA-MB-231 breast = system: MDA-MB-231 breast
RXF 393 renal = system: RXF 393 renal
SF-268 CNS = system: SF-268 CNS
SF-295 CNS = system: SF-295 CNS
SF-539 CNS = system: SF-539 CNS
UACC-257 melanoma = system: UACC-257 melanoma
M14 melanoma = system: M14 melanoma

Measured: growth

COc1ccc2c(c1)[n+](=O)c(C(=O)/C=C/c1cc(OC)c(OC)c(OC)c1)c(C)n2[O-]
inactive: NCI-H23 lung 65.9% | NCI-H226 lung 79.1% | NCI-H322M lung 81.3% | HOP-62 NSCLC 101% | NCI-H460 lung 44.7% | HOP-92 NSCLC 63.7% | A549/ATCC NSCLC 74.1% | 786-0 renal 70.9% | COLO 205 colon 58.9% | DU-145 prostate 47.6% | K-562 leukemia 35.4% | MALME-3M melanoma 91.8% | MDA-MB-231 breast 67.9% | RXF 393 renal 48.6% | SF-268 CNS 56.3% | SF-295 CNS 87.5% | SF-539 CNS 81.9% | UACC-257 melanoma 80.5% | M14 melanoma 80.1%

CN(C)c1ccc(-n2nc3ccccc3n2)cc1
inactive: NCI-H23 lung 95.6% | NCI-H226 lung 86.4% | NCI-H322M lung 111% | HOP-62 NSCLC 78% | NCI-H460 lung 105% | HOP-92 NSCLC 86.9% | A549/ATCC NSCLC 92.3% | 786-0 renal 83.3% | COLO 205 colon 102% | DU-145 prostate 101% | K-562 leukemia 70.1% | MALME-3M melanoma 117% | MDA-MB-231 breast 85.4% | RXF 393 renal 98.9% | SF-268 CNS 127% | SF-295 CNS 82.7% | SF-539 CNS 86.1% | UACC-257 melanoma 101% | M14 melanoma 92.2%

COC(=O)[C@H](Cc1cn(C)cn1)NC(=O)[C@H](C)NC(=O)Nc1cc(C(F)(F)F)cc(C(F)(F)F)c1
active: NCI-H23 lung -60.9% [100 µM] | NCI-H226 lung -33.9% [100 µM] | NCI-H322M lung -54.6% [100 µM] | HOP-62 NSCLC -95.3% [100 µM] | NCI-H460 lung -34.3% [100 µM] | HOP-92 NSCLC -95.3% [100 µM] | A549/ATCC NSCLC -25% [100 µM] | 786-0 renal -80.8% [100 µM] | COLO 205 colon -92% [100 µM] | DU-145 prostate -80.3% [100 µM] | K-562 leukemia -26.6% [100 µM] | MALME-3M melanoma -81.3% [100 µM] | MDA-MB-231 breast -76.4% [100 µM] | RXF 393 renal -83.1% [100 µM] | SF-268 CNS -77% [100 µM] | SF-295 CNS -82.2% [100 µM] | SF-539 CNS -95.1% [100 µM] | UACC-257 melanoma -92.9% [100 µM] | M14 melanoma -85.2% [100 µM]

COC(=O)[C@H](Cc1cn(C)cn1)NC(=O)[C@@H](NC(=O)Nc1cc(C(F)(F)F)cc(C(F)(F)F)c1)C(C)C
active: NCI-H23 lung -77.2% [100 µM] | NCI-H226 lung -52.3% [100 µM] | NCI-H322M lung -90.4% [100 µM] | HOP-62 NSCLC -98.6% [100 µM] | NCI-H460 lung -45.9% [100 µM] | HOP-92 NSCLC -96.6% [100 µM] | A549/ATCC NSCLC -73% [100 µM] | 786-0 renal -90.6% [100 µM] | COLO 205 colon -94.4% [100 µM] | DU-145 prostate -97.1% [100 µM] | K-562 leukemia -53.5% [100 µM] | MALME-3M melanoma -90.5% [100 µM] | MDA-MB-231 breast -90.2% [100 µM] | RXF 393 renal -83.3% [100 µM] | SF-268 CNS -89.4% [100 µM] | SF-295 CNS -91% [100 µM] | UACC-257 melanoma -95.9% [100 µM] | M14 melanoma -92.8% [100 µM]

CCN(CC)c1ccc(C(=C2C=CC(=[N+](CC)Cc3cccc(S(=O)(=O)O)c3)C=C2)c2ccc(N(CC)Cc3cccc(S(=O)(=O)O)c3)cc2)cc1
inactive: NCI-H23 lung 45.2% | NCI-H226 lung 71.3% | NCI-H322M lung 58.3% | NCI-H460 lung 49.1% | HOP-92 NSCLC 66.3% | 786-0 renal 55.9% | COLO 205 colon 14% | DU-145 prostate 37.2% | MALME-3M melanoma 59.4% | MDA-MB-231 breast 62.3% | SF-268 CNS 34.5% | SF-295 CNS 15.5% | SF-539 CNS 62.1% | M14 melanoma 19.5%
active: HOP-62 NSCLC 1.01% | A549/ATCC NSCLC -4.01% | K-562 leukemia 7.9%

NS(=O)(=O)c1ccc(-n2nc(-c3ccc(Br)cc3)ccc2=O)cc1
active: HOP-92 NSCLC -30.5% [100 µM]
inactive: NCI-H23 lung 61.3% [100 µM] | NCI-H226 lung 79.5% [100 µM] | NCI-H322M lung 87.7% [100 µM] | HOP-62 NSCLC 20% [100 µM] | NCI-H460 lung 67.2% [100 µM] | A549/ATCC NSCLC 58% [100 µM] | 786-0 renal 46.7% [100 µM] | COLO 205 colon 80.2% [100 µM] | DU-145 prostate 12.4% [100 µM] | K-562 leukemia 40.1% [100 µM] | MALME-3M melanoma 55.1% [100 µM] | MDA-MB-231 breast 34.2% [100 µM] | RXF 393 renal 40.9% [100 µM] | SF-268 CNS 66.8% [100 µM] | SF-539 CNS 67% [100 µM] | UACC-257 melanoma 106% [100 µM] | M14 melanoma 62.4% [100 µM]

COC(=O)[C@H](Cc1cn(C)cn1)NC(=O)[C@H](Cc1ccccc1)NC(=O)Nc1cc(C(F)(F)F)cc(C(F)(F)F)c1
active: NCI-H23 lung -83.3% [100 µM] | NCI-H226 lung -50.9% [100 µM] | NCI-H322M lung -94.2% [100 µM] | HOP-62 NSCLC -97.4% [100 µM] | NCI-H460 lung -50% [100 µM] | HOP-92 NSCLC -97.3% [100 µM] | A549/ATCC NSCLC -85.6% [100 µM] | 786-0 renal -91.4% [100 µM] | COLO 205 colon -82.1% [100 µM] | DU-145 prostate -99.7% [100 µM] | K-562 leukemia -60.2% [100 µM] | MALME-3M melanoma -86.3% [100 µM] | MDA-MB-231 breast -90.8% [100 µM] | RXF 393 renal -84.3% [100 µM] | SF-268 CNS -94.8% [100 µM] | SF-539 CNS -94% [100 µM] | UACC-257 melanoma -96.6% [100 µM] | M14 melanoma -90.9% [100 µM]
